This is an account of results in PubChem BioAssay.

Assay [1] has as its target Tumor necrosis factor receptor superfamily member 10B (Homo sapiens) (UniProt O14763). As to the kind of experiment: viability loss of caspase-8 NB7 cells with TRAIL – with/without TRAIL, luminescence panel, confirmation (AID 651596). Particulars: NB7 neuroblastoma + caspase-8, TRAIL sensitization, NB7 Caspase-8, with TRAIL, mean of runs, at 10 µM, stronger effect = higher value.
Test in assay [2]: as above
The conditions noted are these: NB7 neuroblastoma + caspase-8, without TRAIL, NB7 Caspase-8, without TRAIL, mean of runs, at 10 µM.

Chain of Tumor necrosis factor receptor superfamily member 10B (Homo sapiens) (O14763 whole entry, looked up): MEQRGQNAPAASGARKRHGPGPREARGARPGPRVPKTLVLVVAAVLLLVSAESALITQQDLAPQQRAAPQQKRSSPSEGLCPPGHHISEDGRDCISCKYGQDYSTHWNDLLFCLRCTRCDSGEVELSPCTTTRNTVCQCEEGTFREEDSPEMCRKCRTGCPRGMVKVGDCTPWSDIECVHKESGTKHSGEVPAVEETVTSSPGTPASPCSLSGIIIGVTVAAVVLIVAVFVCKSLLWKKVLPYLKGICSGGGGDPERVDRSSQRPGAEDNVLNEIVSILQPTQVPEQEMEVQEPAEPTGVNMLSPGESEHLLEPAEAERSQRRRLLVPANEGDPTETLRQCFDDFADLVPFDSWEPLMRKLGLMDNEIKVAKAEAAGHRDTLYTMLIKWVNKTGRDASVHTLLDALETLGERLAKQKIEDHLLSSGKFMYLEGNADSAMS

For the compound `c1ccc2[nH]c(-c3ccc4c(c3)OCO4)nc2c1`, the activity in assay [1] came to 77.4%; in assay [2], 79.3%.

As for `Cc1ccc(CS(=O)(=O)c2ncc(Cl)c(C(=O)Nc3ccc(OC(F)F)cc3)n2)cc1`, the activity is 5.62% in assay [1] and -6.55% in assay [2].

In the case of `Cc1cccc(NC(=O)CCc2ccc(N3C(N)=NC(N)=NC3(C)C)cc2)c1`, the activity came out at 81.3% in assay [1] and 80.4% in assay [2].

For the compound `O=C(Nc1c(Cl)cc2c(c1Cl)Cc1cc([N+](=O)[O-])ccc1-2)C(Cl)Cl`, the results for the activity in assay [1] and in assay [2] were 89.3% and 94.9%, respectively.

With `CCOc1ccc(OCC(=O)N(CCC2=CCCCC2)c2c(N)n(Cc3ccccc3)c(=O)[nH]c2=O)cc1`, the values for the activity in assay [1] and in assay [2] were 48.6% and 1.7%, respectively.

As for `O=c1c(-c2ccc3c(c2)OCCO3)coc2cc(OC3OC(CO)C(O)C(O)C3O)ccc12` (configuration not stated), the activity amounted to 51.8% in assay [1] and 53.9% in assay [2].

In the case of `O=C(OCn1ncc(Cl)c(Cl)c1=O)c1ccccc1Cl`, the figures for the activity in assay [1] and in assay [2] were 99.1% and 99.3%, respectively.

For the compound `COc1cccc(C(=O)Nc2ccc(NC(=O)C(C)(C)C)cn2)c1`, the figures for the activity in assay [1] and in assay [2] were 79.7% and 83%, respectively.

In the case of `O=C(CC1SC(=Nc2ccccc2F)N(CCN2CCOCC2)C1=O)Nc1ccc(F)cc1F` (configuration not stated), the activity in assay [1] is -3.85%; in assay [2] it was -7.28%.

For `CC(=O)c1sc(NC(=O)c2ccc(C(C)(C)C)cc2)nc1C`, the activity in assay [1] stood at 30.1%; in assay [2] it was 35.9%.

Turning to `COc1ccc(C)cc1NC(=O)CN(Cc1nnc(-c2ccc(Cl)cc2)o1)C1CCCC1`, the activity in assay [1] is 76.7%; in assay [2], 92%.

Regarding `COc1ccc2[nH]c(C(=O)Nc3cccc(C)n3)cc2c1`, the activity in assay [1] was 58.8%; in assay [2], 59.5%.

Take `Cc1ccc2nc(NC(=O)c3cccs3)sc2c1`: the activity in assay [1] was 72.1%; in assay [2], 71.2%.

Turning to `Cc1nc2cc(Nc3nnc(-c4ccccc4)c4ccccc34)ccc2n1C`, the results for the activity in assay [1] and in assay [2] were 87.9% and 83.9%, respectively.

Take `Cc1nc2cc(-c3ccccc3)nn2c(N)c1-c1ccccc1`: the activity in assay [1] is 59%; in assay [2] it was 44.4%.

For `Cc1nc(N)nc(N)c1-c1ccc([N+](=O)[O-])cc1`, the activity stood at 71.8% in assay [1] and 81.2% in assay [2].

Turning to `COc1ccc(C(=O)Nc2cccc(OC)c2)cc1`, the activity in assay [1] worked out at 56.9%; in assay [2], 53.9%.

In the case of `O=C(Nc1ccc(N2CCCC2)c(Cl)c1)c1ccco1`, the activity in assay [1] came out at 43.3%; in assay [2], 27%.

Turning to `Cc1ccnc(NC(=O)c2ccc(Br)s2)c1`, the values for the activity in assay [1] and in assay [2] were 52.3% and 53%, respectively.

For the compound `Cc1csc(NC(=O)c2ccc(OCC3CCCO3)cc2)n1` (configuration not stated), the activity in assay [1] amounted to 54.9%; in assay [2] it was 64.9%.

Turning to `COc1ccc(C2C(C(=O)N3CCN(c4ccccc4)CC3)c3ccccc3C(=O)N2C)cc1` (configuration not stated), the activity in assay [1] came out at 69.5%; in assay [2], 66.3%.

As for `CCCCn1c(=O)[nH]c(=O)c2c1nc(Cn1ncc(Cl)c(Cl)c1=O)n2CCC`, the values for the activity in assay [1] and in assay [2] were 98.7% and 99%, respectively.

Take `O=C(c1ccc(CSc2nc3ccncc3[nH]2)cc1)N1CCCCCC1`: the activity in assay [1] came to 85.7%; in assay [2], 82.1%.

`O=c1cc(-c2ccccc2)oc2ccc3ccccc3c12`: the activity in assay [1] is 92.2%; in assay [2], 90.1%.

In the case of `O=Nc1c2cc(-c3ccccc3)[nH]nc-2c2ccccc12`, the activity in assay [1] is 78.8%; in assay [2], 78.7%.

As for `COc1ccc(/C=C(\C#N)C(=O)OCC(=O)Nc2ccc(-c3nc4ccc(C)cc4s3)cc2)cc1`, the activity in assay [1] was 42.9%; in assay [2], 27.9%.

For `COc1cccc2sc3ccc(C#CC4(O)CCCCC4)cc3c(=O)c12`, the activity in assay [1] was 46.1%; in assay [2], 45.8%.

Consider `COc1ccc(-n2cc(C(=O)c3ccccc3O)cn2)cc1`, for which the results for the activity in assay [1] and in assay [2] were 39.1% and 29.7%, respectively.

Take `COc1ccc(C(=O)Nc2ccccc2C(=O)Nc2cccnc2)cc1`: the figures for the activity in assay [1] and in assay [2] were 58.9% and 55.5%, respectively.

`Cc1ccccc1Oc1cc(-n2ncc(Cl)c(Cl)c2=O)ncn1`: the activity in assay [1] was determined as 99.7%; in assay [2], 99.5%.

As for `COc1cccc(C(=O)Cn2c(=N)n(C)c3ccccc32)c1`, the activity came out at 65.8% in assay [1] and 66.2% in assay [2].

Turning to `O=C(Nc1nc2ccccc2s1)c1ccc(OCC2CCCO2)cc1` (configuration not stated), the values for the activity in assay [1] and in assay [2] were 73.5% and 67%, respectively.

Turning to `Cc1ccc(-c2nn(CC(=O)NCc3cc(-c4nn(C)c(=O)c5ccccc45)ccc3C)c(=O)c3ccccc23)cc1`, the activity in assay [1] was 90.9%; in assay [2], 35.5%.

For the compound `Cc1ccc(S(=O)(=O)N2C[C@H]3[C@H]4C(=O)N(C5CCCCC5)C(=O)[C@H]4CC(=O)[C@H]3[C@@H]2c2cccc3ccccc23)cc1`, the activity in assay [1] is -8.53%; in assay [2] it was -13.6%.

As to `Nc1ccc(-c2ncc(-c3ccccc3)o2)cc1`, the activity in assay [1] was 28.2%; in assay [2] it was 29.8%.

With `O=c1oc2c(O)cccc2cc1-c1nc2ccccc2[nH]1`, the activity in assay [1] turned out to be 72%; in assay [2] it was 68.8%.

Regarding `COc1ccc(N2Cc3ccc(OC)c(OC)c3C2=O)cc1`, the activity in assay [1] is 40.6%; in assay [2], 37.8%.

Turning to `Fc1ccc(-n2nnc(-c3cnc4ccccc4c3)n2)cc1`, the figures for the activity in assay [1] and in assay [2] were 70.8% and 63.9%, respectively.

For `c1ccc2nc(-c3nc4ccccc4o3)ccc2c1`, the activity worked out at 79.6% in assay [1] and 76% in assay [2].

Regarding `Cc1cc(Cl)n2c(nc3cc(F)c(F)cc32)c1C#N`, the activity came out at 91.7% in assay [1] and 99.3% in assay [2].

Consider `CCOC(=O)[C@]12Cc3c(cc(OC)c(OC)c3OC)[C@H]1N(C1CCCCC1)C(=O)c1cc(OC)ccc12`, for which the activity is 61.2% in assay [1] and 80.1% in assay [2].

For the compound `Cc1ccc(-c2nc(NC(=O)c3nn(C)cc3[N+](=O)[O-])sc2C)cc1`, the results for the activity in assay [1] and in assay [2] were 97.6% and 99.3%, respectively.

On to `CCCCCC(=O)N1C[C@H](n2cc(COC(=O)c3ccccc3)nn2)[C@@H](O)C[C@@H]1c1ccc(Cl)cc1`, for which the activity is 72.6% in assay [1] and 61% in assay [2].

Regarding `Cn1c(=N)n(CC(=O)c2ccccc2)c2ccccc21`, the activity in assay [1] came to 70.7%; in assay [2], 74.4%.

As to `CCCc1ccc(-c2cc(C(=O)N/N=C/c3ccc([N+](=O)[O-])o3)c3ccccc3n2)cc1`, the figures for the activity in assay [1] and in assay [2] were 91.6% and 93.3%, respectively.

With `C[C@H](NC(=O)c1[nH]cnc1C(=O)Nc1ccc(CNC(=O)OC(C)(C)C)cc1)C(=O)OCc1ccccc1`, the activity stood at 63.1% in assay [1] and 37.6% in assay [2].
